# A selection: hits, their analogues and other compounds. The true share with any hit is near 2.1%.
# CHT block: inhibitors of human choline transporter CHT; AID 488975, 2010; 310,000 compounds, 0.86% hits; B-score at 10 µM; High affinity choline transporter 1 (Homo sapiens), Q9GZV3; CHT-expressing cells, membrane potential dye, choline response; stronger effect = lower value;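 active = B-score over 3 SD under the library average, and starting fluorescence ratio not unusually high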;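 also: choline stimulus applied at its EC90 after an EC20 pre-addition; B-score computed on integrated fluorescence ratio after choline addition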
# PGE2 EP2 inh: human EP2 receptor antagonists, primary screen, TR-FRET cAMP, C6 glioma cells; Prostaglandin E2 receptor EP2 subtype (Homo sapiens), P43116; inhibition, % at 25 µM; AID 1422, 2008; C6 glioma cells expressing human EP2; cells stimulated with saturating PGE2; 260,000 compounds, 0.52% hits;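 active = percent inhibition above 40 after rounding to a whole number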;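 also: rat C6 glioma host cells with rolipram phosphodiesterase inhibitor present; the protocol text gives 20 µM as final concentration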
# Target sequence (P43116 whole entry, looked up): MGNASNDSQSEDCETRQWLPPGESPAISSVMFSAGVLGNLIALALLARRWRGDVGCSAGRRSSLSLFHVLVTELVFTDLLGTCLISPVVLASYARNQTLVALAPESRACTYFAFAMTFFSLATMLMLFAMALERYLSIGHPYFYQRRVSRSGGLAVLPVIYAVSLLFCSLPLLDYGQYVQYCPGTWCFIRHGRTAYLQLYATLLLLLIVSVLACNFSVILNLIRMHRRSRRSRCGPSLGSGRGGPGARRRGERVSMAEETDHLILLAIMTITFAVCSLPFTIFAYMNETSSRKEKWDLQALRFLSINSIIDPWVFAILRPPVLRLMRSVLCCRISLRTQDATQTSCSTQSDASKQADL
# CHT allo act: CHT positive allosteric modulators, primary screen, cell-based, membrane potential dye, choline EC20. CHT-expressing cells; stronger effect = higher value; LV-AA mutant CHT in HEK293 cells. AID 488977, 2010. 310,000 compounds, 0.49% hits. High affinity choline transporter 1 (Homo sapiens), Q9GZV3. B-score at 10 µM;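 active = initial fluorescence not abnormally high and integrated response B-score, plate-corrected, over 3 SD above library mean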
# EP2 modulator: EP2 receptor modulators, cAMP readout, primary screen, cell-based, HTRF cAMP, PGE2 stimulation; EP2-expressing cells, cAMP HTRF FRET, PGE2 co-stimulation; induction, % at 25 µM; Prostaglandin E2 receptor EP2 subtype (Homo sapiens), P43116; 260,000 compounds, 0.83% hits;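 active = compounds whose cAMP rise, as percent of the full-agonist control response, exceeds 60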;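 also: rat C6 glioma line stably carrying human EP2 under a CMV promoter; the protocol text gives 20 µM as final concentration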
# Numbers stand for hits; - = inactive; . = no result shown; ! = a repeat was not active.
SMILES,CHT block,PGE2 EP2 inh,CHT allo act,EP2 modulator
CC1(c2ccccc2)CC(c2ccccc2)=Nc2ccccc2N1 (configuration not stated),-,-,-,88
CN1CCC[C@H]1c1cccnc1.O=C(O)c1ccccc1O.O=C([OH2+])c1ccccc1O.O=C([OH2+])c1ccccc1O.[Mn+2],.,40,.,-
CCOc1ccc(NC(=O)CSc2nc3cccnc3n2C)cc1,.,-,.,-
Cc1cc(N(C)CCO)n2nc(-c3cccs3)cc2n1,.,-,.,-
CC(=O)[C@@]1(N=Nc2ccc(S(N)(=O)=O)cc2)CCOC1=O,.,116,.,-
CN(C)CCCN(Cc1ccco1)Cc1cn[nH]c1-c1ccccc1,.,-,.,-
CCOC(=O)Nc1ccc2c(c1)N(C(=O)CCCl)c1ccccc1CC2,.,-,.,-
O=C(COC(=O)Cc1ccsc1)NCc1ccccc1,-,-,-,-
COCCNC(=O)Cn1nc2c3c(C)c(C)sc3nc(C)n2c1=O,.,-,.,-
c1ccc2c[n+](CCCC[n+]3ccc4ccccc4c3)ccc2c1,.,43,.,-
Cc1nc(SCC(=O)Nc2ccc(Cl)cc2)n[nH]1,.,-,.,-
COC(=O)CSc1nc2ccc(NC(=O)CSc3nnnn3Cc3ccccc3)cc2s1,-,48,-,-
Cc1ccc(-c2nc(C(N)=O)c3[nH]c(=O)n(CCc4ccccc4)c3n2)cc1,.,-,.,-
O=C1c2ccccc2C(Nc2cccc(C(F)(F)F)c2)N1Cc1ccco1 (configuration not stated),-,-,-,61
Cc1c(C(=O)N2CCc3c(nc(N4CCCC4)[nH]c3=O)C2)cnn1C,.,.,.,-
CCCOC(=O)C(C)Nc1n[nH]c(=S)[nH]c1=O (configuration not stated),.,86.5,.,-
NC(=O)C(F)(F)C12OC3C4C5CC(C6C5C3C61)C42 (configuration not stated),-,106,-,-
CCOC(=O)CSc1nc2c(C)cccc2cc1CC,.,-,.,73
Cc1ccc(NN2C(=O)C=C(c3ccccc3)C2=O)cc1,.,48,.,-
CCCc1nc(SCc2cccnc2)c2c(=O)n(C)c(=O)n(C)c2n1,-,-,-,-
O=C(O)c1ccc(N2CCCC2)nc1,.,-,.,-
COc1ccc(OC)c(S(=O)(=O)Nc2ccc(Oc3ccccc3)cc2)c1,-,-,-,-
COc1cccc(C2(NC(=O)c3ccc(OC4CSC4)cc3)CCCC2)c1,.,-,.,-
CCOC(=O)c1c(NC(=O)Nc2ccccc2)sc(C)c1C,-,-,-,62
Cc1csc(NC(=O)c2sc3nc(-c4cccs4)ccc3c2N)n1,-,64,-,-
SMILES,CHT block,PGE2 EP2 inh,CHT allo act,EP2 modulator
COc1c(C)cccc1C(=O)NC(=S)Nc1cccc2nsnc12,.,129,.,-
CSc1nc2sc3c(c2c(=O)n1C)CCCC3,-,-,-,-
O=C(/C=C/c1ccccc1)NC1CC2CCCC(C1)N2Cc1cccs1 (configuration not stated),.,49,.,-
Cc1cc2cc(CN(CCc3ccccc3)Cc3nnnn3CC3CCCO3)c(=O)[nH]c2cc1C (configuration not stated),.,-,.,-
COc1ccc(-c2nc3cnccn3c2NCC2CCCO2)cc1 (configuration not stated),.,.,.,-
COc1c(C)cccc1C(=O)Nc1nc2ccc(NC(C)=O)cc2s1,.,-,.,-
Cc1cc2cc(C)c(SCC(=O)NCc3ccc4c(c3)OCO4)nc2cc1C,.,-,.,84.5
O=C(Nc1ccc(S(=O)(=O)N2CCOCC2)cc1)c1ccc([N+](=O)[O-])o1,-,49,-,-
O=C(Cn1cnc2ccccc21)Nc1ccc(Cl)cc1,.,-,.,-
Cc1cc2oc(C(=O)NCc3noc(-c4ccccc4)n3)cc(=O)c2cc1C,.,-,.,-
Cc1ccc(NC(=O)CSc2nnc3c(n2)[nH]c2ccccc23)c(C)c1,.,-,.,-
C/C(N[O-])=C(\C)[N+]([O-])=[Cu].C/C(N[O-])=C(\C)[N+]([O-])=[Cu].CC(=N\[O-])/C(C)=N/[O-].CC(=N\[O-])/C(C)=N/[O-],.,55.8,.,-
CNS(=O)(=O)c1ccc(NC(=O)c2cc3nc(-c4ccco4)cc(C(F)(F)F)n3n2)cc1,.,-,.,-
COc1ccc(S(=O)(=O)N(C(=O)c2cccnc2)c2ccc3oc(=O)sc3c2)cc1,.,-,.,-
Cc1ccccc1Cn1cc(/C=N/n2cnnc2)c2ccccc21,-,-,-,64
Nc1ccc(N2CCCCC2)c2nonc12,-7.6,-,-,-
CC[C@@H](Cn1ncc2ccccc2c1=O)NC(=O)C(C)(C)c1ccc(Cl)cc1,.,-,.,-
COc1ccc(/C=C\c2cc(OC)c(OC)cc2CC[N+](C)(C)C)cc1OC,-,-,10,-
Cc1cccc2cc(C#N)c(=S)[nH]c12,.,-,.,-
CCOC(=O)Cn1nnnc1CN(Cc1ccccc1)Cc1cc2c(C)cc(C)cc2[nH]c1=O,.,-,.,65.0
CC(=O)O[C@@H]1CC[C@]2(C)C(=C[C@H]([C@@H]3C=C4C[C@@H](OC(C)=O)CC[C@]4(C)C4=C3[C@@H]3C[C@@H]5O[C@@]6(CC[C@H](C)CO6)[C@@H](C)[C@@H]5[C@@]3(C)CC4)C3=C2CC[C@@]2(C)[C@@H]4[C@@H](C)[C@]5(CC[C@H](C)CO5)O[C@@H]4C[C@H]32)C1,.,40,.,-
CCc1cc2ccccc2nc1SCC(=O)NCCc1ccc(OC)c(OC)c1,.,-,.,61
CCCC(=O)Nc1cccc(NC(=O)c2ccc([N+](=O)[O-])o2)c1,.,42,.,-
CCOC(=O)CSc1nc2c(C)c(C)ccc2cc1C,.,-,.,88
CC1CCN(CCCNC(=O)c2cn(C)c3ccc(S(=O)(=O)N4CCCC4)cc3c2=O)CC1,-,-,6.77,-
SMILES,CHT block,PGE2 EP2 inh,CHT allo act,EP2 modulator
Cc1cc(C)c2[nH]c(=O)c(C(c3nnnn3Cc3ccc(F)cc3)N3CCN(C)CC3)cc2c1 (configuration not stated),.,-,.,-
C[n+]1cn(CC(O)COc2cccc3ccccc23)c2ccccc21 (configuration not stated),.,-,.,-
Cc1cc2cc(CN(CCc3ccccc3)Cc3nnnn3C3CCCCC3)c(=O)[nH]c2cc1C,.,-,.,65.7
CC1CCCC(C)N1C(=O)Cn1c(=O)n(Cc2ccco2)c2ncccc21 (configuration not stated),.,.,.,-
O=C(Nc1ccc2nc(-c3ccccc3)oc2c1)c1ccco1,-,42!,-,-
C=C(C)CSc1nc2ccccc2c(=O)n1Cc1ccccc1,.,-,.,-
CCc1cc2c(C)cc(C)cc2nc1SCC(=O)NCc1ccc2c(c1)OCO2,.,-,.,72.0
COc1ccccc1Nc1nc2ccc(C)cc2cc1C#N,-,.,-,61
O=C(Cc1ccc(Nc2nc3ccc(Br)cc3[nH]2)cc1)NCCc1cccs1,-,-,-,-
COc1ccc(OC)c(S(=O)(=O)Nc2ccc(O)c3ccccc23)c1,-,42,-,-

# Source: PubChem BioAssay
